Bioassay records (PubChem BioAssay)
NR1D1 modulator: Rev-erb alpha (human) modulation | P20393 | Rev-erbα–FITC-DNA binding, fluorescence polarization, 90 min | activity, % at 10 µM | 370,000 compounds, 0.79% hits | AID 1259318;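 active means activity above about 14%, limit read from the data; passing the limit was not always enough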;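 further: 0% = DMSO wells with 35 nM protein and 100% = DMSO wells with 750 nM protein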
Target sequence (P20393 whole entry, looked up): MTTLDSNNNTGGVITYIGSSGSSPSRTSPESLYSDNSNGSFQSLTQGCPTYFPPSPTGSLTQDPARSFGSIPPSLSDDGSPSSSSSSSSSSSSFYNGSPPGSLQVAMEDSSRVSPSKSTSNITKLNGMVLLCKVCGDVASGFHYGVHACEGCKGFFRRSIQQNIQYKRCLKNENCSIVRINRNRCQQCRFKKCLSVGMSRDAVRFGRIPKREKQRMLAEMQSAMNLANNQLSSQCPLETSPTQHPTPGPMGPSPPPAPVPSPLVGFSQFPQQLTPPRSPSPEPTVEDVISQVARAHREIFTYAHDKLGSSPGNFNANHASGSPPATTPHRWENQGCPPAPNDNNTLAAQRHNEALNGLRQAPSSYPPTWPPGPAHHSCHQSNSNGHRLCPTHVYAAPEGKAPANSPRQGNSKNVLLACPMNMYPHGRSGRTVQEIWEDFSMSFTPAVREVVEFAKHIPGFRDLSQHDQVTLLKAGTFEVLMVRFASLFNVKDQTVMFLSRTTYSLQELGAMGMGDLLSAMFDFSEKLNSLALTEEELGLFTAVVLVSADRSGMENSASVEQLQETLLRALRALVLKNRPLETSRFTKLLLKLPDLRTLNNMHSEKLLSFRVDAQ
DAX1 inh-1: inhibits human nuclear receptor DAX1; HEK293 Gal4-DAX1 luciferase reporter, luminescence; inhibition, % at 6.75 µM; 340,000 compounds, 0.99% hits;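 active means inhibition above the mean over all tested compounds plus 3 SD, cut at about 4.2% in these data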;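 further: 0% = DAX1-transfected cells with DMSO and 100% = empty-vector control cells with DMSO; inhibition shows as a rise in luminescence from relieved DAX1 repression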
ssDAF12 agonist: activators of S. stercoralis DAF-12 nuclear receptor; HEK293 ssDAF-12/GRIP1 lit1-tk-luc reporter, luminescence; % of 3 µM dafachronic acid response; activation, % at 6.8 µM; 370,000 compounds, 1% hits; AID 652126;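 active means activation above the mean over all tested compounds plus 3 SD, cut at about 0.9% in these data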;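 further: 0% = DMSO-only wells and 100% = 3 µM delta7-dafachronic acid wells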
DAX1 inh-2: DAX1 (NR0B1) inhibition, primary screen | HEK293T StAR-luciferase reporter, SF-1/DAX-1 repression relief | inhibition, % at 6.8 µM | 370,000 compounds, 1.1% hits | AID 652010;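 active means inhibition above the mean over all tested compounds plus 3 SD, cut at about 3.6% in these data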;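 further: 0% = DAX-1 cells with DMSO and 100% = cells lacking DAX-1 with DMSO; higher inhibition means more luminescence from relief of DAX-1 repression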
hcDAF12 agonist: H. contortus DAF-12 activation, primary screen. HEK293 hcDAF-12 lit1-tk-luc reporter, luminescence; 0% DMSO, 100% Δ7-dafachronic acid. activation, % at 6.8 µM. 370,000 compounds, 1.4% hits. AID 652067;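 active means activation above the mean of all tested compounds plus 3 SD, cut at about 5.5% in these data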;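 further: 100% = response to 3 µM Δ7-dafachronic acid high control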
hgDAF-12 ag: agonists of H. glycines DAF-12 nuclear receptor | 370,000 compounds, 1.8% hits | activation, % at 6.8 µM | AID 687014 | HEK293 GAL4-hgDAF12 UAS-luciferase reporter, agonist luminescence; normalized to butyrate control;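 active means activation above a cutoff set at the mean of all screened compounds plus 3 SD, cut at about 10% in these data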;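 further: 0% = DMSO wells and 100% = sodium butyrate wells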
NR1D1 mod conf: confirmation of modulators of human Rev-erb alpha DNA binding; shares compounds with NR1D1 modulator; Rev-erb alpha FITC-DNA binding, fluorescence polarization, 90 min; activation, % at 25 µM; 3,000 compounds, 61% hits; AID 1259319;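 active means activation at or above a set limit, or at least 3 SD above the negative control mean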;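 further: 0% = 35 nM protein with DMSO and 100% = 750 nM protein high control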
RORg DNA counter: RORgamma DNA-binding activity, dose-response counter-screen; shares compounds with NR1D1 modulator; purified RORgamma protein-FITC-DNA binding, fluorescence polarization; IC50, µM; 910 compounds, 8% hits;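 active means Compounds whose fitted half-maximal concentration for disrupting protein-DNA binding is below 10 micromolar; the record names Rev-erb in its text, so the target is in doubt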
* marks the source's active call; other numbers are inactive results; · = no result shown. In the library only some 4.8% were active in any assay of this set; here they are far more common.

SMILES	NR1D1 modulator	DAX1 inh-1	ssDAF12 agonist	DAX1 inh-2	hcDAF12 agonist	hgDAF-12 ag	NR1D1 mod conf	others
CC(C)CC1C(=O)N2CCC[C@H]2C2(O)O[C@](NC(=O)C3C=C4c5cccc6[nH]c(Br)c(c56)C[C@H]4N(C)C3)(C(C)C)C(=O)N12 (stereo partly drawn)	2.6	·	·	·	·	·	·
CCCCN(CCCC)Cc1cc(=O)oc2cc(C)cc(C)c12	18.9*	·	-0.4	0.6	2.4	-0.2	-0.8
N#C/C(=C\c1ccc(-c2ccc(C(=O)O)cc2)o1)c1nc2ccccc2[nH]1	41.9*	0.6	-0.9	-0.7	3.5	2.7	27.2*
O=C(N/N=C/c1cnc(N2CCCCC2)s1)c1ccc(Cl)cc1	3.1	-0.4	-1.7	0.2	-0.4	6.2	·
O=C(CSc1nnc(-c2cccs2)o1)c1cccc([N+](=O)[O-])c1	-3.6	·	-1.4	-0.3	-0.7	-2.6	·
Cc1cc(=O)oc2cc(NC(=O)c3cccc(F)c3)ccc12	49.5*	0.8	-0.8	-0.8	-1.3	4.1	59.8*	RORg DNA counter=>40
COc1ccc2oc(=O)c(-c3cn4ccc(C)cc4n3)cc2c1	75.8*	1.2	-1.6	-0.5	2.0	3.7	14.0
CCOC(=O)c1ccc(NC(=S)Nc2ccc(C)cc2)cc1	-0.2	-1.0	-0.4	0.3	-1.5	1.5	·
CCOc1nc(-c2ccccc2)ccc1-c1noc(-c2ccncc2)n1	29.3*	1.1	-0.8	0.4	-1.2	-2.8	23.7*
O=C(CSc1nc2sc3c(c2c(=O)n1-c1ccc(Cl)cc1)CCCC3)c1ccccc1Cl	-0.8	·	-1.2	0.4	1.9	-0.6	·
O=C(OCC(=O)N1CCCCCC1)c1cccnc1Cl	-4.8	0.7	-0.6	2.4	4.3	4.7	·
CC(C)CN1C(=O)[C@@]2(CC(=O)N(C)C2c2ccccc2)c2cc(-n3cc(CCCC#N)nn3)ccc21 (stereo partly drawn)	3.0	·	-1.0	1.5	-2.0	-0.3	·
O=C(OCc1cc2ccccc2[nH]c1=O)c1cccs1	27.1*	-0.1	-1.5	-0.4	-0.9	-1.1	24.0*
O=S1(=O)CC(N2CC=CC2)CN1Cc1cn(Cc2cccc(C(F)(F)F)c2)nn1 (stereo not drawn)	-0.4	·	-1.1	-0.5	-1.9	-1.1	·
O=S1(=O)CC2c3ccccc3CCN2CN1CCc1ccccc1 (stereo not drawn)	3.7	·	-0.7	0.1	-1.1	0.2	·
CCc1c(-c2ccccc2Br)ncn1CCc1ccccc1OC	-1.0	·	-2.1	-1.4	-4.2	-1.5	·
Cc1cc(NC(=O)c2ccc(Br)cc2)nc(C)n1	3.1	-1.1	-1.1	0.2	-0.4	0.3	·
COC(=O)c1ccc(COc2ccc3c4c(c(=O)oc3c2)CCC4)o1	33.9*	-0.6	-0.9	-0.4	-1.4	2.4	1.2
COc1ccc(Cl)cc1C(=O)Nc1cccc(-c2ccc3nncn3n2)c1	127.7*	-2.5	-1.9	-1.5	-1.7	-2.9	182.6*	RORg DNA counter=>40
CN(C)c1ccc(C=c2c3cc(O)ccc3n3c2cc(-c2ccccc2)[n+]3C)cc1	22.3*	0.4	-1.4	-3.1	2.4	-0.9	-1.8
CC(C)[C@H](N)C(=O)N[C@H](C(=O)N1CCC2CCN(S(=O)(=O)c3ccccc3)CC21)C(C)C (stereo partly drawn)	3.5	·	-1.2	-0.1	-1.2	0.5	·
c1cnc(SCC2CCCCC2)c(-c2nc3ccccc3[nH]2)c1	31.7*	·	-1.2	-0.4	-0.5	0.4	32.6*	RORg DNA counter=>40
Cc1ccc(-c2nc3cc(Br)cnc3nc2-c2ccc(C)cc2)cc1	25.6*	1.5	0.6	0.1	-0.1	4.9	15.9
Cc1ccc(N2C(=O)c3ccccc3C2=O)cc1	2.2	-0.2	-0.4	0.9	0.1	3.3	·
O=C(Nc1ccc2c(c1)OCO2)c1cc(-c2ccccc2Cl)on1	2.1	1.4	-1.2	0.7	1.8	7.3	·
SMILES	NR1D1 modulator	DAX1 inh-1	ssDAF12 agonist	DAX1 inh-2	hcDAF12 agonist	hgDAF-12 ag	NR1D1 mod conf	others
Cc1cc(C)c2nc(SCC(=O)Nc3ccccc3N3CCOCC3)c(C#N)cc2c1	65.0*	-0.1	-0.9	0.2	0.5	2.2	32.2*	RORg DNA counter=>40
Cc1sc2c(c1C)c(=O)n(-c1ccc(Cl)cc1)c(=O)n2Cc1cc(=O)n2ccccc2n1	37.4*	-0.2	0.0	-0.1	0.1	0.0	26.8*
CC(=O)Nc1ccc(-c2cc(-c3ccc(NC(C)=O)cc3)nc(-c3ccccc3)n2)cc1	41.4*	-0.9	-1.2	0.4	-1.2	1.4	23.8*
COC(=O)c1cccc(OC[C@@H](O)CN2CCC(C(O)(c3ccccc3)c3ccccc3)CC2)c1	2.2	·	-0.8	-0.8	-2.6	-2.4	·
Cc1ccc(C)c(NC(=O)CSc2nc3ccccc3nc2N2CCOCC2)c1	32.2*	0.3	0.1	0.8	-0.4	0.0	24.5*
O=C(NCc1ccccc1Cl)c1ccc2c(=O)n(CCCN3CCCC3=O)c(=S)[nH]c2c1	29.1*	0.6	0.1	-0.3	-1.6	-0.2	18.5*
CC(C)[C@H]1Cn2nnc(-c3ccccc3)c2Cn2c3ccccc3c(=O)n21	6.5	·	-0.4	-0.4	-0.9	0.7	·
O=C(CSc1nc2ccccc2o1)NN=C/C=C/c1ccccc1	0.9	·	0.2	1.9	0.5	6.3	·
O=c1oc(CCO)cc2ccccc12	-4.1	-0.8	-1.1	0.0	0.5	0.4	·
COc1cc2oc(-c3ccc(O)cc3)cc(=O)c2c(O)c1OC	-2.2	-2.3	-1.1	-1.7	-2.2	3.0	·
Cc1c(C)c(C)c(S(=O)(=O)N2CCSCC2)c(C)c1C	10.7	0.3	-0.6	0.0	-1.1	0.9	·
COc1ccc(OC)c(NC(=O)c2[nH]c(C)c(C(C)=O)c2C)c1	31.5*	1.3	-1.0	0.9	5.8*	2.2	22.0*
COc1cccc(CNC(=O)[C@H]2CCCN2C(=O)[C@H]2CCCN2C(=O)c2cccs2)c1	4.5	·	-1.1	-1.0	2.0	-0.5	·
CCOC(=O)c1c(NC(=O)CN2C(=O)NC3(CCCCCC3)C2=O)sc(C)c1-c1ccc(C)cc1	24.7*	-0.6	0.3	-0.6	0.1	-0.2	16.7*
Cc1ccc(O)c(N=Nc2nccs2)c1	20.2*	-2.5	-1.5	-5.7	-0.5	-8.0	7.2
NS(=O)(=O)c1ccc(N2N=C(c3ccccc3)CC2c2ccccc2)cc1 (stereo not drawn)	-7.8	0.2	-0.6	-0.5	-1.4	2.9	·
